Source: the supplement of paper PMC13380429

Test system: Vero E6 infected with SARS-CoV-2
Assay: inhibition of SARS-CoV-2 cytopathic effect; higher = more antiviral protection, active = above 15
Conditions: 48 h

Measured: inhibition of SARS-CoV-2 cytopathic effect

Cc1cc(C(C)(C)C)c(O)c(C)c1CC1=NCCN1 [oxymetazoline]
inactive: 1 nM 0.98% | 8.33 nM 1.83% | 100 nM 1.85% | 833.33 nM 1.64% | 10000 nM 0.31%

COc1ccc(-c2ccc(=N)n(CCCC(=O)O)n2)cc1 [gabazine]
inactive: 1 nM 0.8% | 8.33 nM 2.86% | 100 nM 5.99% | 833.33 nM -1.31% | 10000 nM -0.62%

N[C@@H]1CCN(c2cccnc2)C1
inactive: 1 nM 0.23% | 8.33 nM 0.19% | 100 nM 1.46% | 833.33 nM 2.41% | 10000 nM 3.85%

COc1ccc(C(=O)c2ccccc2)c(O)c1 [oxybenzone]
inactive: 1 nM 0.11% | 8.33 nM 2.31% | 100 nM 0.71% | 833.33 nM 0.2% | 10000 nM 0.65%

CCCCCCCCCCCCCCCC[n+]1ccccc1 [cetylpyridinium]
inactive: 1 nM 1.63% | 8.33 nM 0.22% | 100 nM 1.76% | 833.33 nM -0.25% | 10000 nM -21.9%

Cc1cc(C)c(CNC(=O)c2cc(-c3ccc(CN4CCOCC4)cc3)cc3c2cnn3C2CCCC2)c(=O)[nH]1
inactive: 1 nM -0.23% | 8.33 nM 1.2% | 100 nM 1.14% | 833.33 nM -1.29% | 10000 nM -1.46%

CC(C)C(=O)Nc1ncc(-c2cc(C(F)F)nn2-c2c(Cl)cccc2Cl)s1
inactive: 1 nM 0.32% | 8.33 nM 2.58% | 100 nM -0.32% | 833.33 nM -2.46% | 10000 nM -5.83%

CN(C)C(=N)NC(=N)N [metformin]
inactive: 1 nM 0.25% | 8.33 nM 1.14% | 100 nM 2.76% | 833.33 nM 1.97% | 10000 nM 5.07%
